Compound activity deposited in PubChem BioAssay by National Center for Advancing Translational Sciences (NCATS).
Only some compounds are listed: those with a hit (about 5.2% of all), similar ones and a draw of the others.
Sfp inh = inhibitors of Bacillus subtilis Sfp phosphopantetheinyl transferase; 310,000 compounds, 3.5% hits; Biochemical Sfp PPTase activity, qHTS; AID 1490; Potency, µM, for inactives: largest response in the series, negative = inhibition, usual class: inhibitors;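 further: the enzyme is Sfp with the accession as filed and its product quenches rhodamine fluorescence; potency means the concentration at half of the fitted maximal effect; 0% = enzyme reaction without inhibitor and -100% = no enzyme wells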
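Fluorescence-quenching assay: 15 nM Sfp-PPTase preincubated 15 min at room temperature with compound, then 5 uM rhodamine-CoA and 12.5 uM BHQ-2-labelled YbbR peptide added. Fluorescence (ex 525/em 598 nm) read at start and after 30 min; difference gives rate.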
Tau ThT inhib = blocks human tau fibril formation measured by thioflavin T. P10636. recombinant tau K18 P301L, heparin-induced fibrillization, ThT fluorescence. Potency, µM (series often up to 57.4 µM), inactives show at the top dose activity, negative = inhibition, usual class: inhibitors. 270,000 compounds, 2.1% hits. AID 1460; further: potency means the concentration at half of the fitted maximal effect; nearly all actives have a fitted effect of over 55% in size
Target sequence (P10636 561-689 P618L limits assumed): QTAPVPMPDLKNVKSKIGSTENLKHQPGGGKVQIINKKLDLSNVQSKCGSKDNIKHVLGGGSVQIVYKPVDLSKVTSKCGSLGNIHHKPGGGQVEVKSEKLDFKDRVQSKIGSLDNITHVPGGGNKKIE
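K18 P301L tau (15 uM + 0.24 uM Alexa 594-tagged), heparin 20 uM, NaOAc pH 7, 6 h 37 C; ThT 30 uM, 1 h RT, ex 450/em 510 nm.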
Tau FP inhib = inhibitors of human tau fibril formation | K18 P301L tau heparin fibrillization, Alexa594 FP, 6 h | AID 1468 | Potency, µM (series often up to 57.7 µM), for inactives: at the top dose activity, negative = inhibition, most hits filed as inhibitors | 280,000 compounds, 0.39% hits; further: potency means the concentration at half of the fitted maximal effect; nearly all actives have a fitted effect of over 55% in size
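FP of Alexa 594-tau after heparin (20 uM) induction. Substrate: human K18 P301L, 15 uM unlabeled, 0.24 uM labeled. Buffer 100 mM sodium acetate pH 7. 6 hr, 37 C.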
Tau fluor cs = counter-screen for tau fibril formation inhibitors; AID 1463; 280,000 compounds, 0.93% hits; tau K18 P301L (four-repeat tau fragment) Alexa594 fluorescence, heparin fibrillization; Potency, µM (doses to about 57.7 µM), for inactives: top-dose activity change, negative = decrease; further: potency means the concentration at half of the fitted maximal effect; nearly all actives have a fitted effect of over 55% in size
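Human K18 P301L tau (15 uM unlabeled plus 0.24 uM Alexa 594-labeled, final) in 100 mM sodium acetate pH 7 was mixed with compound and 20 uM heparin and incubated 6 hr at 37 C.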
Coupling enz = coupling enzyme interference in Giardia aldolase counter-screen; coupling enzyme system counterscreen, AmpLite Red fluorescence; activity change, negative = inhibition, % at 58.2 µM, hits read low; 290,000 compounds, 0.67% hits; AID 2472; in the data active means activity change below about -30%
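Compounds tested against the coupling enzymes alone at 57.5 uM final; readout was AmpLite Red fluorescence (525/598 nm) after 20 min at RT.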
* hit, by the source's call; ? = inconclusive; · = no result shown; ! = a repeat was not active; [ ] = remark or other dose. Unless noted, the call rests on the fitted dose curve; in most records, active means well fitted curve in the direction sought with a large enough effect; inconclusive means small, poorly fitted or top-dose-only effect, or another doubt; inactive means no such curve, though single readings can be large; an effect the other way counts as inactive or inconclusive. Unless noted, on the % scale 0 is the no-effect control and ±100 the full control effect.

SMILES | Sfp inh | Tau ThT inhib | Tau FP inhib | Tau fluor cs | Coupling enz
COc1ccccc1C(=O)NC(=S)N1CCCc2ccccc21 | 50.1µM* | 3.9% | -2.4% | -2.8% | -38.6*
COc1cccc(N2CCN(C(=O)/C=C/c3ccco3)CC2)c1 | 8.91µM* | -13.5% | 7.9% | -1.3% | -19.4
CCCCCCCOC(=O)C[N+](C)(C)CCOC1CC2CCC1(C)C2(C)C (stereo not drawn) | 50.1µM* | ? | -0.4% | 1.9% | 2.4
CCOc1ccc(-n2ccn3c(CC(C)CC(=O)O)nnc3c2=O)cc1 (stereo not drawn) | · | -16.0% | -4.7% | -12.8% | ·
CCCCn1c(SCC(=O)NCc2ccco2)nc2ccc(N3CCOCC3)cc2c1=O | 44.7µM* | -7.0% | -3.7% | -1.8% | -40.1*
COCCn1c(=S)[nH]c2cc(C(=O)NCCCN3CCOCC3)ccc2c1=O | 79.4µM* | 6.4% | -4.1% | 6.3% | 0.2
O=C(CC1Sc2ncnn2C1=O)Nc1ccc(Cl)cc1 (stereo not drawn) | 35.5µM* | ? | -9.0% | -11.6% | 2.4
NNC(=S)Nc1c(F)cc(F)cc1Br | 79.4µM* | ? | 8.0% | -21.6% | -1.8
O=C1NC(=S)N/C1=C/c1cccc([N+](=O)[O-])c1O | -17.4% | 4.47µM* | -7.9% | ? | 5.9
CCCCOc1cccc(C2C(C(=O)c3ccc(C)o3)=C(O)C(=O)N2c2nnc(C)s2)c1 (stereo not drawn) | 50.1µM* | · | · | · | 3.3
COc1cccc(CNC(=O)Cc2csc3ccccc23)c1OC | · | -0.7% | 8.2% | -6.9% | ·
COC1C(O)C(CO)OC1n1cnc2c(NC3CCCCC3)ncnc21 (stereo not drawn) | 4.7% | · | · | · | -12.5
Cc1ccc(-n2ncc3c(NCCCN(C)C)ncnc32)cc1Cl | · | 0.9% | -5.1% | -6.7% | ·
Cc1ccc(/C(=N/Nc2nc3ccccc3s2)C2=C(O)c3ccccc3C2=O)cc1 | 79.4µM* | ? | -1.0% | ? | -8.6
CC(=O)CSc1nnc2cc(C)c3cc(C)cc(C)c3n12 | · | -12.4% | -3.7% | -5.6% | ·
Cn1c(=O)n2n(c1=O)[C@H]1[C@H](O)[C@H]3O[C@@H]3/C(=N/OC[C@@H](O)COCc3ccco3)[C@@H]1CC2 | 5.5% | -12.2%[11.5 µM] | 0.5%[11.6 µM] | -11.4%[11.6 µM] | 5.7
C/C(=N\Nc1ccc(Cl)c(Cl)c1)c1ccc(-n2ccnc2)cc1 | -18.7% | ? | 2.2% | 14.1µM*[quencher] | 0.5
CCOC(=O)/C(=N\Nc1ccc(OC)cc1)c1csc(Nc2ccccc2)n1 | 1.7% | ? | ? | 7.08µM*[quencher] | -8.5
COc1ccc2[nH]c(=O)c(CN(Cc3nnnn3Cc3ccccc3)CC3CCCO3)cc2c1 (stereo not drawn) | 89.1µM* | -4.2% | 2.5% | -1.1% | -4.1
O=[N+]([O-])c1ccccc1N/N=C/c1cc2ccccc2nc1Cl | 7.8% | 2.24µM* | 6.2% | -28.9% | 1.8
COc1ccc(OCC(=O)NC(=S)N2CCCc3ccccc32)cc1 | 56.2µM* | ? | 8.5% | -26.2% | -11.0
CN1CCc2c(sc(/N=C/c3cc(Cl)ccc3O)c2C#N)C1 | -10.2% | ? | -0.2% | -28.0% | -2.2
CCOC(=O)c1cc(NC(=O)c2ccc(C)cc2)c(=O)n2c1oc1ccccc12 | · | -1.9% | -11.5% | -15.0% | ·
CC(=O)/C=C1/C(=O)Nc2ccccc21 | 50.1µM* | ? | -9.7% | -4.0% | 0.8
COc1ccc(S(=O)(=O)c2nnn(-c3cc(Cl)c(OC)cc3OC)c2C)cc1 | · | -2.3% | -10.0% | ? | ·
CC1=C(c2ccc(C)c(C)c2)S(=O)(=O)N=C1N1CCN(c2cccc(C(F)(F)F)c2)CC1 | · | -0.6% | -14.7% | -13.5% | ·
Cc1cc(NC(=O)Cc2ccccc2)cc(-c2nc3ccccc3o2)c1O | · | 3.3% | -3.7% | -5.0% | ·
N[C@H](CSSC[C@@H](N)C(=O)O)C(=O)O | 22.7% | · | · | · | -1.5
CC(C)CCN=Cc1c(O)n(-c2ccccc2)c(=O)c2ccccc12 | 56.2µM* | -15.4% | -1.5% | -18.5% | -7.8
